Laboratory results published in PubChem BioAssay (NCI).
The panel holds about 83,000 compounds, 20% with a hit somewhere; the sample as a whole holds those more often.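 Plates (96-well) were seeded with cells, treated with compound at one concentration, and incubated for 48 hours before percent growth was determined.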 Unmarked numbers belong to inactive results. The source made the active and inactive calls. How the source made its calls: active means growth percent below 10; inactive means the rest.

Key:
Test in all cases: NCI-60 one-dose screen, 48 h (100 = growth as untreated, 0 = no growth, -100 = all killed)
Conditions in all cases: 10 µM unless noted
SN12C renal = test system: SN12C renal
UO-31 renal = test system: UO-31 renal
TK-10 renal = test system: TK-10 renal
ACHN renal = test system: ACHN renal
CAKI-1 renal = test system: CAKI-1 renal
A498 renal = test system: A498 renal
CCRF-CEM leukemia = test system: CCRF-CEM leukemia
MOLT-4 leukemia = test system: MOLT-4 leukemia

Row | SMILES | growth (SN12C renal) | growth (UO-31 renal) | growth (TK-10 renal) | growth (ACHN renal) | growth (CAKI-1 renal) | growth (A498 renal) | growth (CCRF-CEM leukemia) | growth (MOLT-4 leukemia)
1 | CN(C)CCCC(=O)Nc1ccc(Cn2nnc3c2C(=O)c2nnn(Cc4ccc(NC(=O)CCCN(C)C)cc4)c2C3=O)cc1 | -29.4% (active) | 94.5% | 116% | 102% | 91% | 72.9% | 16.8% | 11.4%
2 | COc1ccc(/C=c2/c(=O)[nH]c3nc4sc(C)c(C)c4c(=O)n23)cc1 | 84% | 73% | 101% | 91.5% | 74.2% | 101% | 66.9% | 62.3%
3 | Cl/C(=N\Nc1ccccc1)c1ccccc1 | 93.2% | 72.8% | 96.8% | 92.5% | 67.3% |  | 89.4% | 80.1%
4 | CC(=O)N1CC(Nc2ccc(OC(F)(F)F)cc2)=CC1=O | 56.7% | 65.7% | 51.9% | 53.4% | 30% |  | 11% | 27.1%
5 | NC1=CSC2=N/C(=C\c3ccc(Cl)cc3)C(=O)N12 | 76.8% | 58.2% | 72.8% | 88.3% | 38.8% | 65.6% | -13.5% (active) | 8.12% (active)
6 | CCC(C)[C@@H]1NC(=O)[C@@H]2CCCN2C(=O)[C@H](Cc2ccccc2)NC(=O)[C@@H]2CCCN2C(=O)[C@H](Cc2ccccc2)NC(=O)[C@@H]2CCCN2C(=O)[C@H](Cc2ccccc2)NC1=O (some centres not stated) | 102% | 105% | 104% | 103% | 94.1% | 108% | 92.7% | 89.7%
7 | CCCCCN(CCCCC)CCC[C@@H](C)[C@H]1CC[C@H]2[C@@H]3[C@H](OCCCN)C[C@@H]4C[C@H](OCCCN)CC[C@]4(C)[C@H]3C[C@H](OCCCN)[C@]12C | 54.3% | 65.2% |  | 54.7% | 75.8% | 92.8% | 15.3% | 41.1%
8 | CCCCCCCCCCCCCCCCNCCC[C@@H](C)[C@H]1CC[C@H]2[C@@H]3[C@H](OCCCN)C[C@@H]4C[C@H](OCCCN)CC[C@]4(C)[C@H]3C[C@H](OCCCN)[C@]12C | -82.9% (active) | -52.5% (active) | -60.3% (active) | -26.5% (active) | -70.8% (active) | -5.88% (active) | -45.5% (active) | -33.7% (active)
9 | CC1=C(NCCN2CCCC2)C(=O)c2c(OCc3ccc(C(F)(F)F)cc3)cccc2C1=O | 86.1% | 62.1% | 91.8% | 92.6% | 59.9% |  | 1.19% (active) | 12.2%
10 | CC1=C(NCCN2CCCC2)C(=O)c2c(OCc3cccc(Cl)c3)cccc2C1=O | 75.2% | 52.7% | 74.1% | 89.1% | 53.7% | 47.4% | 54.9% | 51.5%
11 | Cc1cccc(NC(=O)c2sc3nc4c(cc3c2N)C(=O)CCC4)c1 | 44.2% | 41.2% | 75.6% | 51.9% |  | -12.2% (active) | 25.4% | 51.1%
12 | COc1ccc(-c2cnoc2-c2cc(OC)c3c(c2)OCCO3)cc1 | 9.42% (active) | 39.6% | 71.8% | 21.1% | 33.5% | -8.01% (active) | -7.11% (active) | 6.08% (active)
13 | Cn1cc(-c2csc(-c3cn(C)c4ncccc34)n2)c2ccccc21 | 56.4% | 51.2% | 50.3% | 57.4% | 35.1% | -0.625% (active) | 10.1% | 14.6%
14 | Cc1ccc(S(=O)(=O)n2cc(-c3csc(-c4cn(C)c5ncccc45)n3)c3ccccc32)cc1 | 77.6% | 57.3% | 91.3% | 53% | 48.1% | 52.2% | 37.4% | 49.3%
15 | O=C1C[C@H](N2C(=O)c3ccccc3S2(=O)=O)C2CO[C@@H]1O2 | 91.8% | 63.7% | 92.4% | 78.2% | -80.1% (active) | 93.9% | 4.58% (active) | 79%
16 | CCCCNC(=O)NS(=O)(=O)c1ccc(N2N=C(c3cc(C)ccc3C)CC2c2cc(OC)c(OC)c(OC)c2)cc1 (configuration not stated) | 73.7% | 32.2% |  | 63.6% | 39% | 34.6% | 55.1% | 30.9%
17 | COc1ccc(/C=C2\N=C3Sc4cc(Cl)ccc4C(=O)N3C2=O)cc1 | 96.3% | 65% | 107% | 92.1% | 73.8% | 108% | 93.4% | 93.6%
18 | COc1ccc(/C=C2\N=C3SC=C(N)N3C2=O)cc1 | 20.4% | -4.09% (active) | 19.5% | 33% | -33% (active) | 5.67% (active) | -40.2% (active) | -15.9% (active)
19 | COc1ccc(C(=O)c2sc3nc4c(c(C(F)(F)F)c3c2N)CN(C(C)=O)CC4)cc1OC | 93.7% | 46.3% | 86% | 79.1% | 80% | 58.1% | 82.6% | 79.2%
20 | CCN(CC)CCC(=O)Nc1ccc(Cn2nnc3c2C(=O)c2nnn(Cc4ccc(NC(=O)CCN(CC)CC)cc4)c2C3=O)cc1 | -50.1% (active) | 99.9% | 122% | 87.6% | 85.9% | 14.6% | -13% (active) | -28.9% (active)
21 | O=c1c2cccc3c(NC4CCCCC4)ccc(c32)c2nc3ccccc3n12 | 87% | 41.4% | 77.4% | 72.9% | 47.2% | 99.1% | 65.4% | 49.8%
22 | O=C1CC(c2nc3ccccc3s2)CN1C1CCCCC1 (configuration not stated) | 93.5% | 70.5% | 121% | 98.5% | 89.1% | 73.2% | 100% | 90.9%
23 | Cn1cc(-c2nc(-c3c[nH]c4ccccc34)cs2)c2cccnc21 | 52.7% | 43.8% | 44% | 56.8% | 29.7% | -0.249% (active) | 7.02% (active) | 19.9%
24 | Cc1sc2nc3[nH]/c(=C\c4ccc(Cl)cc4)c(=O)n3c(=O)c2c1C | 98.1% | 103% | 102% | 101% | 105% | 99.5% | 90.2% | 94.1%
25 | O=C(CN1CCOCC1)Nc1ccc(Cn2nnc3c2C(=O)c2nnn(Cc4ccc(NC(=O)CN5CCOCC5)cc4)c2C3=O)cc1 | -32.1% (active) | 85.3% | 79.7% | 58.7% | 72.9% | -39.8% (active) | -21.4% (active) | -41.8% (active)
26 | O=C(Nc1cccc2[nH]c(C(F)(F)F)nc12)c1ccc(Br)cc1F | 26.5% | 10.9% | 52.8% | 33.5% | 14.6% | -0.338% (active) | 47.1% | 26.9%
27 | COC(=O)C12C3C(=O)N(c4ccc(OC)cc4)C(=O)C3C(c3cn(-c4ccccc4)nc3C)N1[C@H](c1cn(-c3ccccc3)nc1C)[C@@H]1C(=O)N(c3ccc(OC)cc3)C(=O)[C@@H]12 (some centres not stated) | 104% | 97.1% | 96.5% | 101% | 91.7% | 89.4% | 104% | 81.8%
28 | O=c1c2cccc3c(Nc4c(F)cccc4F)ccc(c32)c2nc3ccccc3n12 | 93.8% | 50.6% |  | 88% | 62% | 109% | 72.5% | 74.1%
29 | COc1ccc2nc3cc(Cl)ccc3c(N3CCN(c4nccc(NCc5ccccc5)n4)CC3)c2c1 | 76% | 45.9% | 62.6% | 68.5% | 62.2% | 28.8% | 0.798% (active) | 5.21% (active)
30 | CCOc1ccc(Nc2nc(-c3c(C)nc4ncccn34)cs2)cc1 | 14.3% | 33.9% |  | 20.5% | 34.1% | -17.2% (active) | -4.93% (active) | 8.54% (active)
